Our source for the Potency values is PubChem BioAssay AID2061320 (National Center for Advancing Translational Sciences (NCATS), 2025).

Records with an inconclusive call do not appear. Calls of active or inactive are those of the source. Calls come from the whole dose curve; as a rule, active = well fitted inhibition curve with a large enough effect; inconclusive = small, poorly fitted or top-dose-only effect; inactive = flat fitted curve, though single readings scatter.

The nature of this test: Identification of antibody-drug conjugate (ADC) payloads which are substrates of ATP-binding cassette drug efflux transporters: ABCG2-H460-MX20 cell line. To be noted: H460-MX20 (ABCG2) viability, CellTiter-Glo, 48 h; series mostly up to 28.7 µM. From the text: Antibody-drug conjugates (ADCs) feature an antibody recognizing a specific protein joined to a potent toxic payload. Numerous antibody-drug conjugates have received FDA approval; however, clinical resistance arises. Resistance mechanisms include decreased expression or mutation of the antibody target, impaired payload release, or increased expression of ATP-binding cassette (ABC) efflux transporters associated with multidrug resistance. We therefore sought to characterize the interaction of ABC multidrug transporters with ADC payloads. We performed a high-throughput screen with 27 common ADC payloads using cells lines expressing ABC transporters P-glycoprotein (P-gp, encoded by ABCB1) or ABCG2 (encoded by ABCG2). Confirmatory assays were also performed using cells transfected to express P-gp, ABCG2, or MRP1 (encoded by ABCC1). Several commonly used ADC payloads were substrates of P-gp, including calicheamicin gamma1, monomethyl auristatin E, DM1, and DM4. All the pyrrolobenzodiazepines tested - SJG136, SGD-1882, SG2057, and SG3199 - were substrates of P-gp, ABCG2, and MRP1. […] These findings highlight the risk of transporter-mediated resistance with certain ADC payloads and underscore the importance of selecting payloads that evade ABC transporter recognition in future ADC development.
HEK-293 cells were transfected with empty vector (pcDNA) or vector containing the human ABCB1 (MDR-19), ABCG2 (R-5), or ABCC1 gene (MRP1) and were maintained in EMEM with 2 mg/mL G418 added to maintain transporter expression. The HeLa derivative KB-3-1 and the P-gp overexpressing KB-8-5-11 subline were maintained in DMEM; KB-8-5-11 additionally received 100 ng/mL colchicine. H460 parental cells were obtained from the Division of Cancer Treatment and Diagnosis Tumor Repository, National Cancer Institute at Frederick, MD and were cultured in RPMI. The ABCG2 expressing subline H460 MX20 was generated by selecting H460 cells in 20 nM mitoxantrone. Media in all cases was supplemented with 10% FBS and 1% penicillin-streptomycin. We explored 27 common ADC payloads, in two orthogonal, paired cell line sets-a drug selected and transfected set for each transporter--to identify substrates of the ABC transporters P-gp and ABCG2. Compounds were sourced from Levena Biopharma (San Diego, CA), Selleck Chem (Houston, TX), ChemieTek (Indianapolis, IN), or Microsource Discovery Systems (Gaylordsville, CT). Screening was performed as previously described. Briefly, cells were plated at a density of 500 cells/well in 1536 well plates with compounds added using a 1536-head pin tool (Kalypsys, San Diego CA). Cells were incubated with cytotoxic drugs and processed with CellTiter Glo reagent (Promega, Madison, WI) to determine viability after 48 hours. P-gp substrates were identified by comparing compound activity between paired sets of low-expressing (sensitive) and over-expressing (resistant) cell lines.
(In general: In ATP-based viability assays light output follows the ATP content of the culture.)
Turning to `COc1cccc2c1C(=O)c1c(O)c3c(c(O)c1C2=O)C[C@@](O)(C(=O)CO)CC3OC1CC(N2CCOC(OC)C2)C(O)C(C)O1` (stereo partly specified), the Potency is 8.4 nM (active).

Turning to `COc1cc2cc(c1Cl)N(C)C(=O)C[C@H](OC(=O)[C@H](C)N(C)C(=O)CCS)[C@]1(C)OC1[C@H](C)C1C[C@@](O)(NC(=O)O1)[C@H](OC)/C=C/C=C(\C)C2` (stereo partly specified), the Potency is 15000 nM (active).

`CC[C@H](C)[C@@H]1NC(=O)CNC(=O)[C@H]2Cc3c([nH]c4cc(O)ccc34)S(=O)C[C@H](NC(=O)CNC1=O)C(=O)N[C@@H](CC(N)=O)C(=O)N1C[C@H](O)C[C@H]1C(=O)N[C@@H]([C@@H](C)[C@@H](O)CO)C(=O)N2` (stereo partly specified): the Potency is 1060 nM (active).

On to `CC[C@H](C)[C@H](NC(=O)[C@H]1CCCCN1C)C(=O)N(C)[C@H](C[C@@H](OC(C)=O)c1nc(C(=O)N[C@@H](Cc2ccccc2)C[C@H](C)C(=O)O)cs1)C(C)C`, for which the Potency entry is “inactive”.

Take `CC[C@H](C)[C@@H]([C@@H](CC(=O)N1CCC[C@H]1[C@H](OC)[C@@H](C)C(=O)N[C@H](C)[C@@H](O)c1ccccc1)OC)N(C)C(=O)[C@@H](NC(=O)[C@H](C(C)C)N(C)C)C(C)C`: the Potency is 598 nM (active).

In the case of `COc1cc2cc(C(=O)N3C[C@@H](CCl)c4c3cc(O)c3ccccc43)[nH]c2c(OC)c1OC`, the Potency was 2.1 nM (active).
